# From the supplement of paper PMC11624193, “Coupling cellular drug-target engagement to downstream pharmacology with CeTEAM” (Nature Communications, 2024)
# Where a name gives a salt, the structure may show the parent alone. A number with no mark means an inactive call.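 The calls were made as follows: active = log2 fold change beyond 2 SD from the library mean after excluding viability outliers; inactive = within 2 SD.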
# Molecular target: PARP1 L713F-nLuc biosensor (HCT116) (UniProt P09874)
# Assay: PARP1 L713F-nLuc/akaLuc ratio relative to DMSO control (biosensor stabilization) (fold change); higher = more PARP1 biosensor stabilization (target engagement / stabilizer), active = hit call of the paper
# Conditions: 24 h
# [1] = stock concentration (mM; final µM = stock mM x 1): 10
# [2] = stock concentration (mM; final µM = stock mM x 1): 2
# Chain of PARP1 L713F-nLuc biosensor (HCT116) (P09874 whole entry L713F, looked up): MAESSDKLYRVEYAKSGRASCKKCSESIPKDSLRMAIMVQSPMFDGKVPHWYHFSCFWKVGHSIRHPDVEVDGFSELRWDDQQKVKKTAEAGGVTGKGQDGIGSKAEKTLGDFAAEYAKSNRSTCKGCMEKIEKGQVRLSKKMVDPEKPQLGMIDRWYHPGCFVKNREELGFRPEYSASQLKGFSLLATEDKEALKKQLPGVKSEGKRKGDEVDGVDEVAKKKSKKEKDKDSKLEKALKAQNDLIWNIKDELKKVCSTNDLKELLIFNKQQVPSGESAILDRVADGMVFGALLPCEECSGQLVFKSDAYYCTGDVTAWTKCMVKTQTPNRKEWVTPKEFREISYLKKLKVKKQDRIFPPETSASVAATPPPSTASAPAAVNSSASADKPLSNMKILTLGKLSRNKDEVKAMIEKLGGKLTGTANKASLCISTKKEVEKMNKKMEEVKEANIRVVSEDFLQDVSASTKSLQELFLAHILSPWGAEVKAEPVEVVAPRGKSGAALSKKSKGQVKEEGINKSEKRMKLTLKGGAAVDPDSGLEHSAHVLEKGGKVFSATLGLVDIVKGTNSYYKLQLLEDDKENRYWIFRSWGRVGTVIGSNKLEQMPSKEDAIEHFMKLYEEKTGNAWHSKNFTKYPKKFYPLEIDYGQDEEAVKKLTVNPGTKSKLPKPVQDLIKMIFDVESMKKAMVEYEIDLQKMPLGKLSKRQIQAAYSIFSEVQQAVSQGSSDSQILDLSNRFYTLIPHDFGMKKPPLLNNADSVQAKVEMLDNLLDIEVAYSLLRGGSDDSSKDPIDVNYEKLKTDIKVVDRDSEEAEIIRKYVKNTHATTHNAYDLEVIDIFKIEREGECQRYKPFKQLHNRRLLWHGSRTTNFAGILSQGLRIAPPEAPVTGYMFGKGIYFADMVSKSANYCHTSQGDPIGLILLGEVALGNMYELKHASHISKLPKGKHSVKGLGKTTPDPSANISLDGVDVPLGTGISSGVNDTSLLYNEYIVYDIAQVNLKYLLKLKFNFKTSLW
compound,measurement,setting,value
C=C(C)[C@@H](CC=C(C)C)C[C@@]12C[C@@H](CC=C(C)C)C(C)(C)[C@@](CC=C(C)C)(C(=O)C(C(=O)c3ccc(O)c(O)c3)=C1O)C2=O [Garcinol],PARP1 L713F-nLuc/akaLuc ratio,[1],0.631
CC1=C2C(=O)O[C@@H](c3ccoc3)[C@]2(C)CCC1 [Fraxinellone],PARP1 L713F-nLuc/akaLuc ratio,[1],0.831
Nc1ncn([C@@H]2O[C@H](CO)[C@@H](O)[C@H]2O)c(=O)n1 [5-Azacytidine],PARP1 L713F-nLuc/akaLuc ratio,[1],2.35
CC[C@H](C)C(=O)O[C@H]1C[C@H](O)C=C2C=C[C@H](C)[C@H](CC[C@@H](O)C[C@@H](O)CC(=O)O)[C@H]21 [Pravastatin sodium],PARP1 L713F-nLuc/akaLuc ratio,[1],0.829
CS(=O)(=O)c1ccc(-c2cnc(NCc3ccco3)n3cnnc23)cc1,PARP1 L713F-nLuc/akaLuc ratio,[1],0.722
NC(=O)[C@H](CCCN=C(N)CCl)NC(=O)c1ccccc1 [Cl-amidine (hydrochloride)],PARP1 L713F-nLuc/akaLuc ratio,[1],0.914
C[C@H]1CNCCCN1S(=O)(=O)c1cccc2cncc(F)c12 [Ripasudil (K-115) hydrochloride dihydrate],PARP1 L713F-nLuc/akaLuc ratio,[1],1.12
CC(C)NC[C@@H](C(=O)N1CCN(c2ncnc3c2[C@H](C)C[C@H]3O)CC1)c1ccc(Cl)cc1 [Ipatasertib (GDC-0068)],PARP1 L713F-nLuc/akaLuc ratio,[1],0.669
O=C1CN2Cc3c(ccc(Cl)c3Cl)N=C2N1 [Anagrelide HCl],PARP1 L713F-nLuc/akaLuc ratio,[1],0.856
CN(C)c1ccc(-c2nc3ncc(Cl)c(N4CCN(CC(=O)Nc5nccs5)CC4)c3[nH]2)cc1,PARP1 L713F-nLuc/akaLuc ratio,[2],0.845
CCc1c(N(CC)C2CCOCC2)cc2oc(C3CCN(C(C)C)CC3)cc2c1C(=O)NCc1c(C)cc(C)[nH]c1=O,PARP1 L713F-nLuc/akaLuc ratio,[2],0.847
Cn1cc(C[C@@H](N)C(=O)O)c2ccccc21 [Indoximod (NLG-8189?],PARP1 L713F-nLuc/akaLuc ratio,[2],0.857
COc1cc2/c(=N/c3ccc(Br)cc3F)nc[nH]c2cc1OCC1CCN(C)CC1 [Vandetanib (ZD6474)],PARP1 L713F-nLuc/akaLuc ratio,[2],0.748
Cc1nn(C)c(COc2ccc(N3CCN(S(=O)(=O)N(C)C)CC3)cc2)c1-c1cccc2c(CCCOc3cccc4ccccc34)c(C(=O)O)n(CCN3CCOCC3)c12,PARP1 L713F-nLuc/akaLuc ratio,[2],1.04
N[C@@H]1[C@@H](O)[C@H](O[C@@H]2O[C@H](CO)[C@@H](O)[C@H](O)[C@H]2N)[C@@H](CO)O[C@H]1O [Chitosan oligosaccharide],PARP1 L713F-nLuc/akaLuc ratio,stock concentration (mM; final µM = stock mM x 1): 9,0.65
CCC(C)n1ncn(-c2ccc(N3CCN(c4ccc(OCC5COC(Cn6cncn6)(c6ccc(Cl)cc6Cl)O5)cc4)CC3)cc2)c1=O (stereo not drawn) [Itraconazole],PARP1 L713F-nLuc/akaLuc ratio,[2],0.872
COc1cc2c(N3CCN(C(=O)Nc4ccc(OC(C)C)cc4)CC3)ncnc2cc1OCCCN1CCCCC1 [Tandutinib (MLN518)],PARP1 L713F-nLuc/akaLuc ratio,[2],1.73
CC(C)Nc1cc(-c2c[nH]c(C(=O)N[C@H](CO)c3cccc(Cl)c3)c2)c(Cl)cn1,PARP1 L713F-nLuc/akaLuc ratio,[1],0.364
Cc1cc(C)nc(SCC(=O)Nc2ncc(Cc3cccc(OCc4cn(Cc5ccccc5)nn4)c3)s2)n1,PARP1 L713F-nLuc/akaLuc ratio,[1],0.615
COc1cc2ncnc(Nc3ccc(NC(=O)c4ccccc4)cc3)c2cc1OC [Aurora kinase inhibitor-2],PARP1 L713F-nLuc/akaLuc ratio,[1],1.35
CO[C@H]1C(=O)[C@]2(C)[C@@H](OC)C[C@H]3OC[C@@]3(OC(C)=O)[C@H]2[C@H](OC(=O)c2ccccc2)[C@]2(O)C[C@H](OC(=O)[C@H](O)[C@@H](NC(=O)OC(C)(C)C)c3ccccc3)C(C)=C1C2(C)C [Cabazitaxel],PARP1 L713F-nLuc/akaLuc ratio,[1],1.2
CC(C)N(CCC(=O)c1ccc2ccccc2c1)Cc1ccccc1,PARP1 L713F-nLuc/akaLuc ratio,[1],0.841
O=C(O)CNC(=O)c1c(O)cc(CCc2ccccc2)n2ncnc12 [Enarodustat],PARP1 L713F-nLuc/akaLuc ratio,[1],1.29
COc1cc2ncnc(Nc3ccc(F)c(Cl)c3)c2cc1OCCCN1CCOCC1 [Gefitinib (ZD1839)],PARP1 L713F-nLuc/akaLuc ratio,[1],1.04
Cc1cc(-c2ncc(CC(=O)Nc3ccc(-c4cnccn4)cn3)cc2C)ccn1,PARP1 L713F-nLuc/akaLuc ratio,[1],1.03
S=C(NCc1ccc2c(c1)OCO2)N1CCN(c2ncnc3c2oc2ccccc23)CC1 [Amuvatinib (MP-470)],PARP1 L713F-nLuc/akaLuc ratio,[1],0.659
CONC(=O)c1ccccc1Nc1cc(Nc2cc(C)nn2C(C)C)ncc1Cl,PARP1 L713F-nLuc/akaLuc ratio,[1],0.987
"Cc1c(C(=O)Nc2ccc(N3C[C@@H](C)O[C@@H](C)C3)nc2)cccc1-c1ccc(OC(F)(F)F)cc1 [Sonidegib (Erismodegib, NVP-LDE225)]",PARP1 L713F-nLuc/akaLuc ratio,[1],0.652
O=C1C(Cl)=C(NCCN2CCOCC2)C(=O)c2ncccc21,PARP1 L713F-nLuc/akaLuc ratio,[1],0.636
CC1=C(CC[C@@H](C)CO[C@@H]2O[C@H](CO)[C@@H](O)[C@H](O)[C@H]2O)O[C@H]2C[C@H]3[C@@H]4CC=C5C[C@@H](O[C@@H]6O[C@H](CO)[C@@H](O[C@@H]7O[C@@H](C)[C@H](O)[C@@H](O)[C@H]7O)[C@H](O)[C@H]6O[C@@H]6O[C@@H](C)[C@H](O)[C@@H](O)[C@H]6O)CC[C@]5(C)[C@H]4CC[C@]3(C)[C@@H]12 [Pseudoprotodioscin],PARP1 L713F-nLuc/akaLuc ratio,[1],0.989
CC(O)c1cc(C(=O)N[C@@H](C)Cn2ccc(-c3ccc(C#N)c(Cl)c3)n2)n[nH]1 (stereo partly drawn) [Darolutamide (ODM-201)],PARP1 L713F-nLuc/akaLuc ratio,[1],0.613
CCCCCOC(=O)Nc1nc(=O)n([C@@H]2O[C@H](C)[C@@H](O)[C@H]2O)cc1F [Capecitabine],PARP1 L713F-nLuc/akaLuc ratio,[1],0.759
O=C(NCc1ccncc1)C12CC3CC(C1)CC(c1ccc(Cl)cc1)(C3)C2,PARP1 L713F-nLuc/akaLuc ratio,[1],0.757
C[C@@H]1CCN(C(=O)CC#N)C[C@@H]1N(C)c1ncnc2[nH]ccc12 [Tofacitinib (citrate)],PARP1 L713F-nLuc/akaLuc ratio,[1],0.775
Cc1ccc(NC(=O)c2ccc(CN3CC[C@H](N(C)C)C3)c(C(F)(F)F)c2)cc1Nc1nccc(-c2cncnc2)n1 [Bafetinib (INNO-406)],PARP1 L713F-nLuc/akaLuc ratio,[1],0.726
CCN(CCN(C)C)C(=O)CNCc1cc(C(N)=O)ccn1 [KDOAM-25 (citrate)],PARP1 L713F-nLuc/akaLuc ratio,[1],1.15
O=C(O)CC1CC(c2ccccc2)=NO1 (stereo not drawn),PARP1 L713F-nLuc/akaLuc ratio,[1],1.72
CC(C)Oc1ccc(-c2nn([C@@H](C)c3oc4ccc(F)cc4c(=O)c3-c3cccc(F)c3)c3ncnc(N)c23)cc1F [umbralisib (TGR-1202)],PARP1 L713F-nLuc/akaLuc ratio,[1],1.01
"CC1(C)CCC(CN2CCN(c3ccc(C(=O)NS(=O)(=O)c4ccc(NCC5CCOCC5)c([N+](=O)[O-])c4)c(Oc4cnc5[nH]ccc5c4)c3)CC2)=C(c2ccc(Cl)cc2)C1 [Venetoclax (ABT-199, GDC-0199)]",PARP1 L713F-nLuc/akaLuc ratio,[1],0.901
Cc1cc(C)c(CNC(=O)c2cc(-c3ccc(N4CCN(C)CC4)nc3)cc3c2c(C)cn3C(C)C)c(=O)[nH]1,PARP1 L713F-nLuc/akaLuc ratio,[1],1.47
CCN(c1cc(-c2ccc(CN3CCOCC3)cc2)cc(C(=O)NCc2c(C)cc(C)[nH]c2=O)c1C)C1CCOCC1 [Tazemetostat],PARP1 L713F-nLuc/akaLuc ratio,[1],0.962
COC(=O)c1ccc2c(c1)[nH]c1ncnc(NCCCN3CCCCC3)c12,PARP1 L713F-nLuc/akaLuc ratio,[1],1.02
COc1cc([C@@H]2c3cc4c(cc3[C@@H](O[C@@H]3O[C@@H]5CO[C@@H](C)O[C@H]5[C@H](O)[C@H]3O)[C@H]3COC(=O)[C@H]23)OCO4)cc(OC)c1O [Etoposide],PARP1 L713F-nLuc/akaLuc ratio,[1],0.601
CNCCN1CCC(OCc2ccccc2)CC1,PARP1 L713F-nLuc/akaLuc ratio,[1],0.908
O=c1[nH]nc2c3c(cccc13)N=C(CN1Cc3ccccc3C1)N2,PARP1 L713F-nLuc/akaLuc ratio,[1],8.18 (active)
Cc1ccc(Nc2nccc(N(C)c3ccc4c(C)n(C)nc4c3)n2)cc1S(N)(=O)=O [Pazopanib],PARP1 L713F-nLuc/akaLuc ratio,[1],1.33
Cc1nn2c([nH]c(=O)c3cccnc32)c1C#N,PARP1 L713F-nLuc/akaLuc ratio,[1],0.851
Cn1cc(C2=C(c3cn(CCCSC(=N)N)c4ccccc34)C(=O)NC2=O)c2ccccc21 [Ro 31-8220 (mesylate)],PARP1 L713F-nLuc/akaLuc ratio,[1],1.62
